# Values without a mark were called inactive. For some assays here: Results with a measured potency or affinity are listed apart. The source made the active and inactive calls. Unless noted, no rule for the calls is given here.
# How the values were obtained:
# [1] = antimalarial activity against Dd2 strain (AID 2302;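 active = growth inhibition above 50% at the single 2 µM test dose, taken to imply half-maximal potency below 2 µM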;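 also: 0% = DMSO untreated growth and 100% = chloroquine plus artemisinin killed control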); conditions: P. falciparum Dd2 in RBCs, LDH growth readout, 72 h; at 2 µM; hits give high values
# [2] = human hepatoma cell viability loss – ATP luminescence, cytotoxicity control for P. falciparum antimalarial project, primary screen (AID 2303;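 active = inhibition above 50%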;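 also: 0% = DMSO wells and 100% = digitonin-killed cells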); conditions: HepG2 viability, 24-48 h, at 10 µM, hits give high values
# [3] = target: L-lactate dehydrogenase (Plasmodium falciparum (isolate CDC / Honduras)) (UniProt Q27743); assay: PfLDH activity inhibition – cell lysate, 3D7 strain, counter-screen for P. falciparum growth inhibition project (AID 2304);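 also: 0% = vehicle and 100% = reference inhibitor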; conditions: P. falciparum 3D7 crude extract, LDH APAD/NBT absorbance; at 2 µM; hits give high values
# [4] = inhibition of 3D7 malaria parasite growth – strain 3D7 (AID 2306);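 also: 0% = DMSO wells and 100% = chloroquine plus artemisinin control wells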; conditions: P. falciparum 3D7 erythrocytic growth, LDH absorbance, 72 h; at 2 µM; hits give high values
# [5] = target: Calcium-dependent protein kinase 1 (Plasmodium falciparum (isolate 3D7)) (UniProt P62344); assay: PfCDPK1 kinase inhibitors, biochemical, TCAMS library (AID 1159585; cut-off not given, nearly all actives have IC50 up to about 0.98 µM;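 also: inhibitors leave more ATP so luminescence rises with inhibition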); conditions: recombinant PfCDPK1, Kinase-Glo ATP depletion luminescence
# [6] = target: Plasmodium falciparum protein kinase 6 (PK6, PF3D7_1337100) (UniProt Q8IDW1); assay: PfPK6 kinase inhibitors, biochemical, TCAMS library (AID 1159586); conditions: recombinant PfPK6, Kinase-Glo ATP depletion luminescence
# [7] = target: Protein kinase 7 (PK7), Plasmodium falciparum 3D7 (PF3D7_0213400) (UniProt Q7YTF7); assay: inhibition of Plasmodium PK7 catalytic activity – biochemical, TCAMS antimalarial set, Kinase-Glo luminescence (AID 1159587); conditions: recombinant PfPK7, Kinase-Glo ATP depletion luminescence
# [8] = target: Calcium-dependent protein kinase 4 (Plasmodium falciparum (isolate 3D7)) (UniProt Q8IBS5); assay: PfCDPK4 kinase inhibitors, biochemical, TCAMS library (AID 1159588; cut-off not given, nearly all actives have IC50 up to about 0.91 µM); conditions: recombinant PfCDPK4, Kinase-Glo ATP depletion luminescence
# Calcium-dependent protein kinase 4 (Plasmodium falciparum (isolate 3D7)), sequence (Q8IBS5 whole entry, looked up): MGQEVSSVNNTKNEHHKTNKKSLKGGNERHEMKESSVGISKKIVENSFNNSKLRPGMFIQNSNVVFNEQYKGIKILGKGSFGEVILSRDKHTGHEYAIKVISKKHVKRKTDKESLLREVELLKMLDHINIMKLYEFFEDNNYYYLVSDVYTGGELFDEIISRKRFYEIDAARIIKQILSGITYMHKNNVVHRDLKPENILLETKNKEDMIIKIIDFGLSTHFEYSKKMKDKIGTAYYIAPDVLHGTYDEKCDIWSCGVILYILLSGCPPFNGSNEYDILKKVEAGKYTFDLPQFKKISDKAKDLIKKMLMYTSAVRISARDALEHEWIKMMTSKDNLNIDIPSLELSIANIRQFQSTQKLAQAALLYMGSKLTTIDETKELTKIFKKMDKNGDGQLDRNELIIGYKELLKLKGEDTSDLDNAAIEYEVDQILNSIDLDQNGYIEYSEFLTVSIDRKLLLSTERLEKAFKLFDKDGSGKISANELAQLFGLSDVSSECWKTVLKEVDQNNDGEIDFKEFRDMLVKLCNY
# Protein kinase 7 (PK7), Plasmodium falciparum 3D7 (PF3D7_0213400), sequence (Q7YTF7 1-343): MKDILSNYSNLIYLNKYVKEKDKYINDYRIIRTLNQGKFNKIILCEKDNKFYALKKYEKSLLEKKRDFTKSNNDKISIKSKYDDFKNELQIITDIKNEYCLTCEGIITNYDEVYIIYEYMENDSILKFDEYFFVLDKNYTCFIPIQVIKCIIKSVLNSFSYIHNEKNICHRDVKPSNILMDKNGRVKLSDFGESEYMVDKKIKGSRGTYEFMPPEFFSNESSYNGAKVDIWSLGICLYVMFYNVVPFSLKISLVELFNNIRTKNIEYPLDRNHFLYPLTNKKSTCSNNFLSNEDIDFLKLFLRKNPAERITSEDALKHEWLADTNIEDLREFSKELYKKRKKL
# Plasmodium falciparum protein kinase 6 (PK6, PF3D7_1337100), sequence (Q8IDW1 1-305): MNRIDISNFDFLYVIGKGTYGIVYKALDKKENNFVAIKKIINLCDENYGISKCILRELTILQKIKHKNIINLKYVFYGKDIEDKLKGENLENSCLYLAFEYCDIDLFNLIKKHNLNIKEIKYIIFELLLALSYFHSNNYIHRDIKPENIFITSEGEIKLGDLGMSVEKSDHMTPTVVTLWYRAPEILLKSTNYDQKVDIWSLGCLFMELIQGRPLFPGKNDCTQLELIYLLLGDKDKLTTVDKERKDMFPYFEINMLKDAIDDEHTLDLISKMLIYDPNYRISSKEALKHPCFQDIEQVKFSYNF
# Calcium-dependent protein kinase 1 (Plasmodium falciparum (isolate 3D7)), sequence (P62344 whole entry, looked up): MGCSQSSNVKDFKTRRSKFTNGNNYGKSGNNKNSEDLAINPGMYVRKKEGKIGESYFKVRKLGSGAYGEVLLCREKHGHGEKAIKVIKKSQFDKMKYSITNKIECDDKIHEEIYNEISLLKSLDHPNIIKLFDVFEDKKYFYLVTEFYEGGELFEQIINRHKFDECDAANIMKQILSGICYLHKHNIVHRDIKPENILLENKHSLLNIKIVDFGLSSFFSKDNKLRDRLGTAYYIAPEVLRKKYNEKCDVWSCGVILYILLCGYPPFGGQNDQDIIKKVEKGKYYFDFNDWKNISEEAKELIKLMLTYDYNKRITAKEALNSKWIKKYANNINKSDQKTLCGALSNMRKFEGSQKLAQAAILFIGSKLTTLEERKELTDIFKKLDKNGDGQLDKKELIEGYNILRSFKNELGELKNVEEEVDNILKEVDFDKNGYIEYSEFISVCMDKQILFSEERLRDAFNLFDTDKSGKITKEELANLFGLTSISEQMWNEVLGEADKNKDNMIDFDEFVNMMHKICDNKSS
# L-lactate dehydrogenase (Plasmodium falciparum (isolate CDC / Honduras)), sequence (Q27743 whole entry, looked up): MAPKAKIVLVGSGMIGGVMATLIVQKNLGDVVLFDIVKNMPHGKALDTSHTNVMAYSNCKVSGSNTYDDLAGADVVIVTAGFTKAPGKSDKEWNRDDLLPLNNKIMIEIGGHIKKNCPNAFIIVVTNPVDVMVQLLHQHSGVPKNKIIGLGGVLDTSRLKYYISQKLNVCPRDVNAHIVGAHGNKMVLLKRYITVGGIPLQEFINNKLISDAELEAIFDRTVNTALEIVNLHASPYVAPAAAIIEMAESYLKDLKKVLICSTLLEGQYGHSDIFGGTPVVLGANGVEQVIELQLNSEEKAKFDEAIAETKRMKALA
SMILES,growth inhibition [1],inhibition [2],inhibition [3] [%],growth inhibition [4],outcome [5],outcome [6],outcome [7],outcome [8]
COc1ccc(-c2ccc(NC(=O)c3ccc(F)cc3)cc2)cc1CN1CCCN(C)CC1,35%,29%,-2,98% (active),inactive,inactive,inactive,inactive
COc1cccc(OC)c1OCCCON1C(N)=NC(N)=NC1(C)C,96% (active),53% (active),1,95% (active),inactive,inactive,inactive,inactive
NC(N)=NN=CC(=O)Nc1ccc(Cl)cc1,2%,5%,-1,101% (active),inactive,inactive,inactive,inactive
NC1CCN(c2cnn(Cc3cccc(NC(=O)Nc4ccc(-c5ccccc5)cc4)c3)c(=O)c2Cl)CC1,11%,5%,-3,89% (active),inactive,inactive,inactive,inactive
CCOC(=O)c1[nH]c(-c2ccc(Cl)cc2)nc1NC(=S)NCCCN1CCOCC1,33%,22%,-4,92% (active),inactive,inactive,inactive,inactive
O=C(/C=C/c1ccc([N+](=O)[O-])cc1)N1CCC(NS(=O)(=O)c2ccc(F)cc2)CC1,-2%,-7%,-10,96% (active),inactive,inactive,inactive,inactive
CCc1cn2c3c(cc(C(=O)N[C@@H](Cc4ccccc4)[C@H](O)CNC(C)(C)c4cccc(OC)c4)cc13)N(C)S(=O)(=O)C2,99% (active),27%,-5,98% (active),inactive,inactive,inactive,inactive
O=S(=O)(c1c(Cl)cc(Cl)cc1Cl)N1CCCCC(c2ccc(Cl)cc2)=N1,93% (active),11%,3,95% (active),inactive,inactive,inactive,inactive
CC(C)N1CCC(NC(=O)N2CCCN(c3ncnc4cc(-c5ccccc5)sc34)CC2)CC1,11%,31%,-4,87% (active),inactive,inactive,inactive,inactive
O=C(NC1CCN(CCC(NC(=O)c2ccccc2)c2ccc(Cl)c(Cl)c2)CC1)c1ccc(Cl)cc1 (stereo not given),36%,17%,-2,97% (active),inactive,inactive,inactive,inactive
CN1CCN(c2ccnc3ccc(NC(=O)Nc4ccc(Cl)c(Cl)c4)cc23)CC1,17%,0%,-4,97% (active),inactive,inactive,inactive,inactive
N#Cc1ccc(CN2CCC(Oc3ccc(NC(=O)c4ccsc4)cc3Cl)C2)cc1 (stereo not given),79% (active),29%,-2,88% (active),inactive,inactive,inactive,inactive
O=C(C=Cc1ccc(Cl)c(Cl)c1)NCCCCCN1CCC(CCNC(=O)c2cccc3ccccc23)CC1,-1%,17%,4,85% (active),inactive,inactive,inactive,inactive
CCCc1cc(C(=O)N[C@@H](Cc2ccccc2)[C@H](O)CNC(C)C)c(F)c(N2CCCC2=O)c1,22%,-2%,0,90% (active),inactive,inactive,inactive,inactive
CCN(CC)c1ccc(C(c2ccc(N(CC)CC)cc2)c2cccc([N+](=O)[O-])c2)cc1,68% (active),39%,-1,91% (active),inactive,inactive,inactive,inactive
O=C(Cc1ccccc1)NC1CCN(c2ccnc3cc(Cl)ccc23)C1 (stereo not given),78% (active),6%,-6,101% (active),inactive,inactive,inactive,inactive
Cc1c(S(=O)(=O)Nc2ccc3ccn(CCN(C)C)c3c2)sc2ccc(Cl)cc12,94% (active),15%,0,98% (active),inactive,inactive,inactive,inactive
COc1ccc([N+](=O)[O-])cc1N(Cc1ccccc1-c1ccccc1)S(=O)(=O)c1ccc(C(F)(F)F)cc1,66% (active),3%,-2,96% (active),inactive,inactive,inactive,inactive
CCn1ncc(Cl)c1CN(C)S(=O)(=O)c1ccc(Br)cc1,70% (active),9%,4,90% (active),inactive,inactive,inactive,inactive
COc1ccc(C(=O)CCC(=O)N(CCC2CCCN2C)Cc2ccc(-c3ccc(CNCCc4ccc(S(C)(=O)=O)cc4)cn3)cc2)cc1F (stereo not given),45%,13%,-2,93% (active),inactive,inactive,inactive,inactive

SMILES,growth inhibition [1],inhibition [2],inhibition [3] [%],growth inhibition [4],outcome [5],outcome [6],outcome [7],outcome [8]
Cc1cc(N[C@@H](Cc2ccccc2)C(=O)NCc2cccs2)nc(NCCc2ccccc2)n1,61% (active),6%,-1,92% (active),inactive,inactive,inactive,inactive
CCc1nc(N)nc(N)c1CCCOc1ccccc1Cl,13%,61% (active),1,92% (active),inactive,inactive,inactive,inactive
CN(Cc1ccc(C#N)cc1)C1CCN(c2cc(NC(=O)c3ccc(F)cc3)ccn2)CC1,10%,24%,-5,86% (active),inactive,inactive,inactive,inactive
O=C(Nc1ccc(C(F)(F)F)cc1)NC1CCN(c2ccnc3cc(Cl)ccc23)C1 (stereo not given),99% (active),20%,-2,102% (active),inactive,inactive,inactive,inactive
CCc1[nH]nc(C(=O)NC2CCN(CC3(c4ccc(OC)cc4)CCCCC3)CC2)c1C,90% (active),2%,-1,90% (active),inactive,inactive,inactive,inactive
NC(=O)c1cccc(C(=O)Nc2cccc(-c3cccc(-c4nc5ccc(F)cc5[nH]4)c3)c2)c1,73% (active),47%,1,100% (active),inactive,inactive,inactive,inactive
Cc1cc(NN=CC=Cc2ccccc2)c2ccccc2n1,69% (active),19%,1,101% (active),inactive,inactive,inactive,inactive
COc1ccc2c(NN=Cc3cccc([N+](=O)[O-])c3)ccnc2c1,99% (active),-10%,5,101% (active),inactive,inactive,inactive,inactive
CCO[C@H]1CN[C@H](C#Cc2cc3c(Nc4ccc(OCc5cccc(F)c5)c(Cl)c4)ncnc3s2)C1,37%,8%,2,100% (active),inactive,inactive,inactive,inactive
O=C(Nc1cccc(CN2CCCN(Cc3cccc(Cl)c3)CC2)c1)c1ccc(Br)cc1,16%,38%,1,92% (active),inactive,inactive,inactive,inactive
O=C(NCc1ccc(Cl)c(Cl)c1)c1ccc(-c2nc3ccc(Cl)cc3[nH]2)cc1,22%,20%,-6,96% (active),inactive,inactive,inactive,inactive
Cc1cccc(C)c1CNc1ccnc2ccccc12,10%,59% (active),-1,92% (active),inactive,inactive,inactive,inactive
COc1cc2nc(N3CCC(CNC(=O)/C=C/c4cccc(C)c4)CC3)nc(N)c2cc1OC,68% (active),16%,-8,101% (active),inactive,inactive,inactive,inactive
NCc1ccc(CNCc2ccc(-c3ccc(-c4nc5ccc(F)cc5[nH]4)cc3)cc2)cc1,99% (active),12%,-3,100% (active),inactive,inactive,inactive,inactive
CCn1c(-c2nonc2N)nc2c(-c3cccc(NC(=O)Nc4cccc(OC)c4)c3)ncc(OCCCN)c21,69% (active),1%,4,92% (active),inactive,inactive,inactive,inactive
CCCCCCN1CCCN(Cc2ccc(C(=O)Nc3ccc(C(C)C)cc3)cc2)CC1,50% (active),40%,-4,93% (active),inactive,inactive,inactive,inactive
Cc1cc(C)c(S(=O)(=O)N2CCCCC(c3cccc(C(F)(F)F)c3)=N2)c(C)c1,95% (active),-1%,-2,94% (active),inactive,inactive,inactive,inactive
CS(=O)(=O)N(c1ccccc1)c1cc(C(=O)N[C@@H](Cc2ccccc2)[C@H](O)CNC2CCCCC2)cc(N2CCCC2=O)c1,97% (active),8%,-3,100% (active),inactive,inactive,inactive,inactive
COc1ccc2nccc([C@@H](O)CN3CCC(NCc4cc5c(Cl)cc(Cl)cc5[nH]4)CC3)c2c1,86% (active),93% (active),4,101% (active),inactive,inactive,inactive,inactive
COc1ccc(Cl)cc1N1CCN(CCCNC(=O)c2ccc(-c3nc4cc(Cl)c(Cl)cc4[nH]3)c(C)c2)CC1,-1%,4%,2,101% (active),inactive,inactive,inactive,inactive
